Hits are enriched below; roughly 3.5% of the tested compounds scored in any of these assays.
M1 ag: human M1 muscarinic receptor agonism; CHO-K1 hM1, Fluo-8 calcium fluorescence, agonist mode; 0% DMSO, 100% acetylcholine EC100; activation, % at 3 µM; 0.33% of 360,000 active; AID 588814;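 active = activation above the run's mean compound activation plus 3 SD, cut at about 16% in these data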;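 also: peak over basal fluorescence ratio within a 140 s kinetic read after compound addition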
Target sequence (P11229 whole entry, looked up): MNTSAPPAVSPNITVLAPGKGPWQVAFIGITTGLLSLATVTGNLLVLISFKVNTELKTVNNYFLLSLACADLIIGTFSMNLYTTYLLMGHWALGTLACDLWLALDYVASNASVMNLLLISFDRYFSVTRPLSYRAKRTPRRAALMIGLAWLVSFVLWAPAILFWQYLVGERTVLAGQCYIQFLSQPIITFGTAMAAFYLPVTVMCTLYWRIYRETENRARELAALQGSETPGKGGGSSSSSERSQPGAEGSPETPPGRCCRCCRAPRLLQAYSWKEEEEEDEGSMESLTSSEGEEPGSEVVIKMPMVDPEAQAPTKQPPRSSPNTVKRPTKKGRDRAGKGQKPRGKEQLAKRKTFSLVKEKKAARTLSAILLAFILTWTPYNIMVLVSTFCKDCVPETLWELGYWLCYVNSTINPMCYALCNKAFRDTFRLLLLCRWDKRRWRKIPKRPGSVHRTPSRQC
Myeloid diff 2: myeloid differentiation induction. 1% of 360,000 active. calls only at 10 µM. ER-HoxA9 myeloid progenitors, lysozyme-GFP differentiation, flow cytometry;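 active = normalized GFP-positive differentiation at or above the plate's own cutoff, the solvent-only control mean plus 3 SD; inconclusive = no clear call, values can overlap the other calls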;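 also: cells exposed to compound for four days before flow analysis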
CHRM1 antagonist: blocks human M1 muscarinic receptor; P11229; CHO-K1 hM1, Fluo-8 calcium fluorescence, ACh EC80 antagonist; inhibition, % at 3 µM; 1.3% of 360,000 active;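 active = percent inhibition above its own plate's cutoff, namely the mean of that plate's compound wells plus 3 SD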;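 also: peak over basal fluorescence ratio during 140 s after agonist addition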
M1 PAM: potentiates human M1 receptor response to acetylcholine | 0.088% of 360,000 active | activation, % at 3 µM | AID 588819 | CHO-K1 hM1, Fluo-8 calcium fluorescence, ACh EC20; 0% = ACh EC20, 100% = maximal ACh; in the data active = activation above about 19%, passing the limit was not always enough
ATG4B inh: ATG4B (human) cysteine protease inhibition. Q9Y4P1. ATG4B cleavage of LC3-PLA2, NBD-HPC fluorescence, 1 h. inhibition, % at 8.33 µM. 0.51% of 340,000 active. AID 504462; in the data active = inhibition above about 40%
SKN-1 inh: inhibitors of C. elegans SKN-1; C. elegans VP596 Pgst-4::GFP/RFP ratio, acrylamide-induced, 24 h; inhibition, % at 21.8 µM; 0.49% of 360,000 active; AID 624304;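 active = interference check ratio from 0.5 to 1.5 plus GFP to RFP signal ratio inhibition reaching or exceeding a fixed threshold, cut at about 30% in these data, passing the limit was not always enough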
Each line names hits and unclear results; the compound was inactive in the other large screens.

CCNC(=S)Nc1ccc(Cl)c([N+](=O)[O-])c1	CHRM1 antagonist 36
CC1(C(=O)O)CCCN(C(=O)c2ccc3c(c2)C(C)(C)CCC3(C)C)C1 (stereo not given)	none (no result: ATG4B inh)
COC(=O)c1cc(S(=O)(=O)N2CCN(c3cccc(OC)c3)CC2)cn1C	none
OC(CCN1CCOCC1)(c1ccc(Cl)cc1)C1CCCCC1 (stereo not given)	CHRM1 antagonist 82
COc1ccc(Cc2nnc(Nc3ccccc3)s2)cc1Br	Myeloid diff 2 active
COc1cc(O)c(C(CC(=O)N2CCOCC2)c2ccc3c(c2)OCO3)c(OC)c1 (stereo not given)	CHRM1 antagonist 36.1
NC(=NC(=O)c1ccc(OCC(F)(F)F)nc1)c1ccccc1	SKN-1 inh 38
CN(C)c1ccc(C(C(=O)NCC2CCCO2)N(Cc2ccco2)C(=O)c2snc(C(N)=O)c2N)cc1 (stereo not given)	none
COc1ccc(/C(N)=N/OC(=O)c2ccc(Br)o2)cc1	none
COC(=O)CCC(=O)N1CN2CN(C(=O)CCC(=O)OC)CC([N+](=O)[O-])(C2)C1	none
COc1ccc(C(=O)NC2CCN(Cc3ccccc3)C2)cc1S(=O)(=O)N1CCOCC1 (stereo not given)	none
CC1(C)CC(=O)C2=C(C1)N=C1SCCC(=O)N1C2c1ccccc1 (stereo not given)	CHRM1 antagonist 36.1
CN1CCN(C2=Cc3ccccc3Sc3cc(F)c(Cl)cc32)CC1	CHRM1 antagonist 69
CC1=Nc2nc(N3CCCCCC3)c(C#N)c3c4c(nc(c23)N1)N(c1ccc2ccccc2c1)C(=O)C4	none
CCC(C)NC(=S)N(Cc1cc2cc(C)ccc2n2nnnc12)CC(C)(C)NC(C)C (stereo not given)	none
O=S(=O)(N/N=C1/CC(c2ccccc2)Oc2ccccc21)c1ccccc1 (stereo not given)	Myeloid diff 2 active
NC(=O)C1=C[C@@H](c2csc3ccccc23)C[C@@H](OCCCCO)O1	Myeloid diff 2 active
O=C(Nc1ccc(F)cc1)c1cc(Cl)sc1Cl	none
C=CCNc1nc(-c2ccc(Cl)cc2)cs1	SKN-1 inh 43.1
CCc1cccc(NC(=S)Nc2cccc3ccccc23)c1	none
CCCOc1ccc(C(=O)NNC(=S)NC(C)=O)cc1	none
Nc1ccc(-n2nc3ccccc3n2)cc1	none
CC(Sc1ncnc2ccccc12)C(=O)Nc1ccc2c(c1)OCCO2 (stereo not given)	none
O=C(CCC(=O)N(CC(=O)NC1CCCC1)Cc1ccccc1)Nc1nccs1	none
CCCCC(=O)Nc1nnc(CCOC)s1	none
COc1ccc(/C=C/C(=O)NCCCN2CCCC2)cc1	CHRM1 antagonist 41
CN(C)S(=O)(=O)c1cccc(NC(=O)COc2ccccc2C(=O)Nc2ccccc2)c1	CHRM1 antagonist 41.3 (no result: ATG4B inh)
COc1ccc(C2=CSC3=NCCN23)cc1OC	none
O=C(NC1CCCC1)c1cc(COc2ccc3ncccc3c2)on1	CHRM1 antagonist 31
Cc1csc(-c2nc3ccccc3n2C(C(=O)NC(C)(C)C)c2cc3ccccc3o2)c1 (stereo not given)	none (no result: M1 ag, CHRM1 antagonist, M1 PAM, ATG4B inh)
CC1(C)CC[C@]2(CO)CC[C@]3(C)C(=CCC4[C@@]5(C)CC[C@H](O)[C@@](C)(CO)C5CC[C@]43C)[C@@H]2C1 (stereo not given in full)	none
COc1ccc(C2=Nn3c([n+](C)c4ccccc43)SC2)cc1	Myeloid diff 2 inconclusive
CC(=O)N1CCN(Cc2nc3cc(NC(=O)Nc4ccccc4)ccc3n2C)CC1	none
CC1CCC2(CC1)NC(=O)c1ccccc1O2 (stereo not given)	none
CCCCCCCN1C(Nc2ccccc2)=NC[C@@H]1CC(C)C	Myeloid diff 2 active
CCNc1nc(CN2CCCCC2)nc2scc(-c3ccccc3)c12	CHRM1 antagonist 65
COc1ccc(-c2cc(C(=O)NCc3ccc(Cl)cc3)no2)cc1OC	none
O=C(Cc1ccc(S(=O)(=O)N2CCOCC2)s1)N1CCN(c2cccc(C(F)(F)F)c2)CC1	CHRM1 antagonist 38
Brc1cccc(-c2nc3c4ccccc4ccn3c2Cc2ccccc2)c1	none (no result: ATG4B inh)
O=S(=O)(NCCC1=CCCCC1)c1c(Cl)cccc1Cl	none
COc1ccc(C(=O)OCc2ccccc2C#N)cc1S(=O)(=O)N1CCOCC1	none (no result: ATG4B inh)
COc1cccc(C(=O)Nc2ccc(N(C)C)cc2)c1OC	Myeloid diff 2 active
COc1cc(CNC2CCCC2)cc(Cl)c1OCc1ccc(F)cc1	SKN-1 inh 56.3
CC(=O)Oc1ccc(Cl)cc1/C=C/c1ccc2ccccc2n1	none
COC(=O)Cn1c(=O)n(CCc2ccccc2)c(=O)c2c3c(sc21)CCCC3	CHRM1 antagonist 76.9
Cc1c(C#N)c(O)[nH]c(=O)c1N=Nc1ccc(Cl)c(C(=O)O)c1	none
C[C@@H]1CN([C@@H](C)CO)C(=O)c2cc(N(C)C)ccc2O[C@@H](C)CCCCO[C@@H]1CN(C)S(=O)(=O)c1cccs1	none (no result: ATG4B inh)
CCn1c2ccc(F)cc2c2nc3ccccc3nc21	Myeloid diff 2 active, SKN-1 inh 39.9
Cc1ccc(C(C(=O)NC2CCCC2)N(Cc2ccc3c(c2)OCO3)C(=O)c2snc(C(N)=O)c2N)cc1 (stereo not given)	CHRM1 antagonist 24
CCc1nc2ccc(C(=O)NCCOc3ccc(OC)cc3)cn2c1N(C)C(=O)C1CCCCC1	none (no result: ATG4B inh)
CC(=O)Nc1ccc(S(=O)(=O)NCCSCc2cccc(Cl)c2)cc1	Myeloid diff 2 active
CCOc1cc(CNC2CCCC2)cc(Cl)c1OCc1ccc(F)cc1	SKN-1 inh 75.1
CCOC(=O)c1c(NS(=O)(=O)Cc2ccccc2)sc2c1CCCC2	none
Cc1ccc(S(=O)(=O)Nc2cccc(C(=O)NCC(c3ccccc3)N(C)C)c2)cc1F (stereo not given)	none
O=C(CN(Cc1ccc(F)cc1)C(=O)CCC(=O)Nc1nccs1)NCC1CCCO1 (stereo not given)	Myeloid diff 2 active
Cc1c(C(=O)NCc2ccc3c(c2)OCCO3)sc(=O)n1Cc1ccccc1F	none (no result: ATG4B inh)
CCN(CC)c1ccc(C(=O)NNC(=O)CCl)cc1	none
Cc1cc(NS(=O)(=O)c2ccc(NC(=O)/C=C/c3ccccc3Cl)cc2)no1	none
